We go through 14 compounds from PubChem BioAssay AID1053 (University of Pittsburgh Molecular Library Screening Center, 2008).

Values joined by “and” are separate entries in the source; they are usually repeats but may differ in a detail not shown here. Equal entries are not always repeated. Values without a mark were called inactive. The rule behind the calls is not given here.

Serine/threonine-protein kinase PLK1 (Homo sapiens), sequence (P53350 whole entry, looked up, the tested form may be a part): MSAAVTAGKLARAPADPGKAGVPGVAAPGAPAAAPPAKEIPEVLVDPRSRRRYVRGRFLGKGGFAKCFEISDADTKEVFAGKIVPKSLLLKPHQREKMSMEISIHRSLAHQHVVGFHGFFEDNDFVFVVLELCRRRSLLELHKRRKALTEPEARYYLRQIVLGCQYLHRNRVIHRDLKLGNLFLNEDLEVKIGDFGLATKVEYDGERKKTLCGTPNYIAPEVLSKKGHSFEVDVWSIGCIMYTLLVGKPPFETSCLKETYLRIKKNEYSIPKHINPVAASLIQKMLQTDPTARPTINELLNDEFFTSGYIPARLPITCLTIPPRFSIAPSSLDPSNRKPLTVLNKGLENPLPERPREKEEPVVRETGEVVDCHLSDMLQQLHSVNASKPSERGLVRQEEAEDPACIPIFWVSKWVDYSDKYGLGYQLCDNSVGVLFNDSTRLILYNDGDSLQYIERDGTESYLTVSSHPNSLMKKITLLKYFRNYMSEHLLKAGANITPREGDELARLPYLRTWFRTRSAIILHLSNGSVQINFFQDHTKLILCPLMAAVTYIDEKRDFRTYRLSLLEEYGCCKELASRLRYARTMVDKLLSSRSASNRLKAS

This assay addresses Serine/threonine-protein kinase PLK1 (Homo sapiens) (UniProt P53350). Kind of assay: Plk1 polo box domain binding inhibitors, SAR follow-up, biochemical, fluorescence polarization, purchased analogs (AID 1053). The settings on record: Plk1 PBD fluorescence polarization peptide binding; at 20 µM; hits give high values.
Regarding `CCOC(=O)c1ccc(NC(=O)c2ccc(NC(=O)CC)cc2)cc1`, the inhibition was -9.03%.

Regarding `COC(=O)c1ccc(N(/N=C2\Sc3ccccc3C2=O)C(C)=O)cc1`, the inhibition is -20.9%.

Turning to `Cc1ccc(-c2nnc3[nH]c(=O)n(C)c(=O)c3n2)cc1`, the inhibition was -28.5% and -24.3%.

As to `COc1cc(C=C2C(=O)NC(=O)NC2=O)ccc1OCc1c(C)no[n+]1[O-]`, the inhibition is -67.5%.

For `CCOC(=O)c1ccc(NC(=O)C2CC(=O)N=C(N)S2)cc1` (centres undefined), the inhibition is -67.2%.

In the case of `CCn1c(N/C(O)=C/C(O)(C(F)(F)F)C(F)(F)F)nc2ccccc21`, the inhibition was -49.9%.

Turning to `CC(=O)N(/N=C1\Sc2ccccc2C1=O)c1ccccc1C`, the inhibition was 17.5%.

Take `Cn1c(=O)[nH]c2nnc(-c3ccc(C(F)(F)F)cc3)nc2c1=O`: the inhibition was -39.5% and -40.5%.

For `CC(=O)N(CN1C(=O)c2cccc([N+](=O)[O-])c2C1=O)c1ccc2c(c1)oc1ccccc12`, the inhibition is -35.9%.

On to `Cn1c(=O)c2nc(-c3ccccc3)c(=O)[nH]c2n(C)c1=O`, for which the inhibition was -31.3%.

`Cn1c(=O)[nH]c2nnc(-c3ccc([N+](=O)[O-])cc3)nc2c1=O`: the inhibition was -49.9%.

Take `CCOC(=O)c1ccc(N=Cc2c(O)n(Cc3ccccc3Cl)c(=O)[nH]c2=O)cc1`: the inhibition was -73.2%.

As for `O=C(COC(=O)c1ccc(NC(=O)c2ccc(Cl)cc2)cc1)c1ccccc1`, the inhibition was 41.3%.

`CCn1nc(-c2ccc(C)cc2)nc2c(=O)n(C)c(=O)nc1-2`: the inhibition was 16.7%.
